In test [1] the target is Guanine nucleotide-binding protein G(i) subunit alpha-1 (Homo sapiens) (UniProt P63096). Nature of the test: qHTS Assay for Inhibitors of RGS12 GoLoco Motif Activity (Green Fluorophore) (AID 879).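 Also: 0% = labeled peptide with Gαi1 and full inhibition = labeled peptide alone without protein; negative values mean loss of peptide binding seen as reduced polarization.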 The gist of the method:
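Fluorescence polarization assay: 50 nM Gαi1 with 10 nM FITC-labeled RGS12 GoLoco peptide in 10 mM Tris pH 7.5, 150 mM NaCl, 0.1 mM GDP, 0.05% NP40, 10 min at room temperature with compound.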
On the technique in general: Quantitative high-throughput screening tests each substance at several concentrations.

In test [2] the target is Cytochrome P450 2C9 (Homo sapiens) (UniProt P11712). Kind of test: qHTS Assay for Inhibitors and Substrates of Cytochrome P450 2C9 (AID 883). Also: nearly all actives have a fitted effect of over 60% in size. Also: potency is read from the fitted curve at half-maximal effect. The essentials:
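CYP2C9 deoxyluciferin hydroxylation, 37C, 60 min with NADPH regeneration; 10nM enzyme, 100uM Luciferin-H (KM). Glo detection reagent stopped reaction; luminescence normalized to sulphaphenazole (57uM) full inhibition.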

In test [3] the target is Cytochrome P450 3A4 (Homo sapiens) (UniProt P08684). Nature of the test: qHTS Assay for Inhibitors and Substrates of Cytochrome P450 3A4 (AID 884). Also: nearly all actives have a fitted effect of over 50% in size. Also: potency is read from the fitted curve at half-maximal effect. The essentials: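 20 nM human CYP3A4 with 25 uM Luciferin-PPXE (at KM) in 200 mM KPO4, preincubated 10 min with compound; NADPH regeneration started a 60 min RT reaction. Luciferin detected by luminescence, normalized to 57 uM ketoconazole as full inhibition.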

The target is the same in test [4]. Nature of the test: qHTS Assay for Activators of Cytochrome P450 3A4 (AID 885). Also: nearly all actives have a fitted effect of over 65% in size. The gist of the method:
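Quantitative HTS format: compounds preincubated with 20nM human CYP3A4 and Luciferin-PPXE substrate at KM, reaction started by NADPH regeneration, stopped after 60 min, luciferase luminescence read 20 min later.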

Test [5] addresses Cytochrome P450 2C19 (Homo sapiens) (UniProt P33261). Kind of test: qHTS Assay for Inhibitors and Substrates of Cytochrome P450 2C19 (AID 899). Also: nearly all actives have a fitted effect of over 60% in size. Also: potency is read from the fitted curve at half-maximal effect. The essentials:
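In 50mM KPO4, the reaction held 5nM enzyme and KM-level (10uM) Luciferin-H EGE; it ran 60 min at 37C after NADPH regeneration and a 10 min compound preincubation. Luminescence values were scaled to 57uM ketoconazole as complete inhibition.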

Test [6] is described as follows: qHTS Assay for Identification of Small Molecule Agonists for Thrombopoietin (TPO) Signaling Pathway (AID 917). Also: potency is read from the fitted curve at half-maximal effect. The essentials: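 Murine Ba/F3 cells expressing human TPO receptor and GPIIb-promoter luciferase, IL-3-starved overnight, given compound plus TPO at 26 pM (EC50). After 24 h at 37 C, 5% CO2, luminescence read.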
A short description of test [7]: Cellular Toxicity (caspase-3) BJ (AID 658).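 Also: cells exposed to compound for 16 hours; 0% = DMSO basal and 100% = 10 µM staurosporine.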 The gist of the method:
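Luminescent aminoluciferin-substrate cleavage reports caspase 3/7 activity in normal human BJ fibroblasts after 16 hr compound exposure at 37 °C. Normalized to DMSO (basal) and 10 uM staurosporine (100%); AC50 from Hill fit of concentration-response.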

Test [8] in a line: Cellular Toxicity (caspase-3) MRC-5 (AID 659).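 Also: cells exposed to compound for 16 h at 37 °C; 0% = DMSO basal and 100% = 10 µM staurosporine.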 The essentials:
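Luminescence from caspase-cleaved aminoluciferin substrate (Caspase-Glo 3/7, 1 hr RT) reports caspase 3/7 activity in MRC-5 lung fibroblasts after 16 hr compound exposure. Normalized to DMSO basal and 10 uM staurosporine as 100%; AC50 from Hill fits.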

Test [9] can be described thus: Cellular Toxicity (caspase-3) Mesangial (AID 660).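 Also: combined caspase 3 and 7 activity read by Caspase-Glo luminescence; cells exposed to compound for 16 h before the caspase read.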 The settings on record: Potency: caspase-3 activation. The gist of the method: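 Concentration-response qHTS: compound-induced rise in caspase 3/7 luminescence in human mesangial cells after 16 h, normalized to DMSO and 100 uM tamoxifen controls.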
A short description of test [10]: Cellular Toxicity (caspase-3) SK-N-SH (AID 661).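 Also: cells exposed to compound for 16 hours; 0% = DMSO basal and 100% = 10 µM staurosporine.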 The gist of the method: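 Caspase 3/7 activation is measured as a luminescence increase from aminoluciferin released by substrate cleavage in SK-N-SH cells after 16 hr compound treatment; values are AC50 from concentration-response curves.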
Test [11] can be described thus: Cellular Toxicity (caspase-3) H-4-II-E (AID 663).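 Also: cells exposed to compound for 16 hr before readout.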 As to conditions: H-4-II-E rat hepatoma, scaled: DMSO 0%, 100 µM tamoxifen 100%; at 92.2 µM (top of the series). The gist of the method:
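Luminescence from caspase-cleaved aminoluciferin substrate, read 20 min after reagent addition, reports caspase 3/7 activation in rat H-4-II-E cells after 16 hr compound exposure. Normalized to DMSO (basal) and 100 uM tamoxifen (100%); AC50 from Hill fits.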

The nature of test [12]: Cellular Toxicity (caspase-3) Hek293 (AID 664).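 Also: cells exposed to compound for 16 h at 37 °C before readout.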 The settings on record: HEK293 caspase-3 activation, DMSO = 0%, 100 µM tamoxifen = 100%; at 92.2 µM (top of the series). The essentials: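 Activation of caspase-3/7 is measured as increased luminescence from cleaved peptide-aminoluciferin substrate in HEK293 cells treated 16 hours at 37 °C. AC50 values come from Hill-equation fits of concentration-response data.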

Test [13] in a line: Cellular Toxicity (caspase-3) N2a (AID 665).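 Also: compound exposure lasted 16 h at 37 °C before readout.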 The settings on record: Potency: caspase-3 activation. The gist of the method:
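Plated mouse neuroblastoma N2a cells received titrated compounds for 16 h in complete medium. Caspase activity was then detected with a peptide-aminoluciferin luminescent reagent.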

The nature of test [14]: Cellular Toxicity (caspase-3) NIH 3T3 (AID 666).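 Also: 0% = DMSO basal and 100% = 100 µM tamoxifen stimulation.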 The gist of the method: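 Concentration-response qHTS in NIH 3T3 mouse fibroblasts scores caspase-3/7 activation as rising luminescence after 16 hr compound exposure. Signals are scaled between DMSO-only and 100 uM tamoxifen.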
Test [15] can be described thus: Cellular Toxicity (caspase-3) Renal Proximal Tubule (AID 667).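 Also: cells exposed to compound for 16 hours at 37 °C before detection; 0% = DMSO basal and 100% = 10 µM staurosporine.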 As to conditions: Potency: caspase-3 activation. The essentials:
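Freshly isolated primary rat kidney proximal tubule cells, 1000/well, treated 16 hr at 37 °C, then Caspase-Glo 3/7 luminescence after 1 hr. Normalized to DMSO and 10 uM staurosporine; AC50 from Hill fit.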

Test [16] addresses Cytochrome P450 2D6 (Homo sapiens) (UniProt P10635). Kind of test: qHTS Assay for Inhibitors and Substrates of Cytochrome P450 2D6 (AID 891). Also: nearly all actives have a fitted effect of over 60% in size. Also: potency is read from the fitted curve at half-maximal effect. The essentials: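 Human CYP2D6 (5 nM) with 30 uM Luciferin-ME EGE (at Km) in 100 mM KPO4, compound preincubated 10 min, then NADPH regeneration system for 60 min at room temperature. Luciferin read by luminescence; normalized to 1.43 uM quinidine.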

Test [17] in a line: qHTS Assay for Identification of Small Molecule Antagonists for NFkB Signaling Pathway (AID 895; active = well fitted inhibition curve with a large enough effect in the signal ratio, with a control signal flat, not every such curve was filed as active; the % refers to the signal ratio; also: % is scaled to controls: 0 for no effect and ±100 for the full control effect). The gist of the method: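 NFkB-bla ME-180 cervical carcinoma cells with beta-lactamase reporter under NFkB response element; compounds added, then TNF alpha at 10 pM final (EC50), 5 h at 37 C. LiveBLAzer substrate 2 h, room temperature; emission 460/530 nm at 405 nm excitation.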

Test [18] can be described thus: Confirmation and Secondary Assay for Modulators of Hemoglobin Beta Chain Splicing at IVS2 654 locus (AID 910).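 Also: per-well total GFP intensity by laser scanning cytometry after 2-day treatment; % of control where 0% means no effect.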 The gist of the method:
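HeLa cells stably carrying EGFP interrupted by mutant beta-globin IVS2-654 intron (CMV-driven) were treated with compound for 2 days at 37C; corrected splicing was scored as total peak GFP intensity per well (488 nm excitation, 500-520 nm emission).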

SMILES strings stand for the structures. Inconclusive results are not listed. Some structures have more than one record in an assay (separate samples or runs), and their calls can disagree. The source made the active and inactive calls. Unless noted, calls follow the shape of the dose curve; as a rule, active = well fitted curve in the direction sought with a large enough effect; inconclusive = small, poorly fitted or top-dose-only effect, or another doubt; inactive = no such curve, though single readings can be large; an effect the other way counts as inactive or inconclusive.

Cytochrome P450 2C19 (Homo sapiens), sequence (P33261 whole entry, looked up): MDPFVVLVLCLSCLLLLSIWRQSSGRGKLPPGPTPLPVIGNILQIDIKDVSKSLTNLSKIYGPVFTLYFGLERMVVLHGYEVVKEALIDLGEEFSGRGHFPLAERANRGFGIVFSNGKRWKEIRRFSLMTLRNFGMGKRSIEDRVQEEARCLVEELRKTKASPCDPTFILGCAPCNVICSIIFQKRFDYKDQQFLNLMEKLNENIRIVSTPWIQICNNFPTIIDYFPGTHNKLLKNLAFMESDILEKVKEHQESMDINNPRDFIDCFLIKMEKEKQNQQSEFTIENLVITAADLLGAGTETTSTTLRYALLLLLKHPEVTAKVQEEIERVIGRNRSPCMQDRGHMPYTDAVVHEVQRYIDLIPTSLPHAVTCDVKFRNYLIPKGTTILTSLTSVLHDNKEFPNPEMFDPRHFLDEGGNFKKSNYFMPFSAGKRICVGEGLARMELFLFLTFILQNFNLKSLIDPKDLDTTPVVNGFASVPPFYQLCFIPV
Guanine nucleotide-binding protein G(i) subunit alpha-1 (Homo sapiens), sequence (P63096 whole entry, looked up): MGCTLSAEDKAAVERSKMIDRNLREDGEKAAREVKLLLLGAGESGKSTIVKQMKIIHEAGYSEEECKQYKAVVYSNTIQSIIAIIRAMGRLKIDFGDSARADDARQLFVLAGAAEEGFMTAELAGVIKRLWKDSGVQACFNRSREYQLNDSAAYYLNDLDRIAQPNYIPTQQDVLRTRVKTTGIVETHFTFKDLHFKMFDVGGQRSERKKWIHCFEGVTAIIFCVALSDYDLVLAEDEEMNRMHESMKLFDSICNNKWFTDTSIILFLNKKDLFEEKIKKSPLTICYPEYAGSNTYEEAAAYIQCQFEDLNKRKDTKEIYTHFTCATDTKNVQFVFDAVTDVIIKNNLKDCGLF
Cytochrome P450 2C9 (Homo sapiens), sequence (P11712 whole entry, looked up): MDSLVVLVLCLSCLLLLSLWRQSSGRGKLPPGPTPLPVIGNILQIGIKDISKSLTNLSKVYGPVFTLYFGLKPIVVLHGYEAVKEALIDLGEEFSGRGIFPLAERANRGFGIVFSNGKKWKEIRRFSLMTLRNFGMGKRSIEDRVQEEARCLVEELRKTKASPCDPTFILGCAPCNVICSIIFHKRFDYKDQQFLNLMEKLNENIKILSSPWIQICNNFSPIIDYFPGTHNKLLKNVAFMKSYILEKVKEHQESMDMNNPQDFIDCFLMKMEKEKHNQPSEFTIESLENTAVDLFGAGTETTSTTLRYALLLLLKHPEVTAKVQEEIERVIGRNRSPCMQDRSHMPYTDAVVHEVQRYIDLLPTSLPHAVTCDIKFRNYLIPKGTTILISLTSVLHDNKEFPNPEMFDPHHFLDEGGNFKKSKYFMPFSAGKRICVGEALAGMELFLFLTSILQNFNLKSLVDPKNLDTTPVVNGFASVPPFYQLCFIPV
Cytochrome P450 3A4 (Homo sapiens), sequence (P08684 whole entry, looked up): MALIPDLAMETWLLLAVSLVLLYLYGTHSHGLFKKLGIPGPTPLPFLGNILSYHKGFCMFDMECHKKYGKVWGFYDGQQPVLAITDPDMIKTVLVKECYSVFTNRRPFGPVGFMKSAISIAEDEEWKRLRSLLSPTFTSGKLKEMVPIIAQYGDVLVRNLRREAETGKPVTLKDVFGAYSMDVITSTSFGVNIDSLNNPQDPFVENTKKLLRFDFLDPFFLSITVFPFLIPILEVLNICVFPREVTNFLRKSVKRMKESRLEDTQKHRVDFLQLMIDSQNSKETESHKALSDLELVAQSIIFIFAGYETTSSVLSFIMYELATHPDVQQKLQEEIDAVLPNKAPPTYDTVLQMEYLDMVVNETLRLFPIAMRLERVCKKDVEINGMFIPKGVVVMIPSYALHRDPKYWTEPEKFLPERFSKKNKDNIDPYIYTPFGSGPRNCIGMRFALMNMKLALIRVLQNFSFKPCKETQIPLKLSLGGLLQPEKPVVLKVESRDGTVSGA
Cytochrome P450 2D6 (Homo sapiens), sequence (P10635 whole entry, looked up): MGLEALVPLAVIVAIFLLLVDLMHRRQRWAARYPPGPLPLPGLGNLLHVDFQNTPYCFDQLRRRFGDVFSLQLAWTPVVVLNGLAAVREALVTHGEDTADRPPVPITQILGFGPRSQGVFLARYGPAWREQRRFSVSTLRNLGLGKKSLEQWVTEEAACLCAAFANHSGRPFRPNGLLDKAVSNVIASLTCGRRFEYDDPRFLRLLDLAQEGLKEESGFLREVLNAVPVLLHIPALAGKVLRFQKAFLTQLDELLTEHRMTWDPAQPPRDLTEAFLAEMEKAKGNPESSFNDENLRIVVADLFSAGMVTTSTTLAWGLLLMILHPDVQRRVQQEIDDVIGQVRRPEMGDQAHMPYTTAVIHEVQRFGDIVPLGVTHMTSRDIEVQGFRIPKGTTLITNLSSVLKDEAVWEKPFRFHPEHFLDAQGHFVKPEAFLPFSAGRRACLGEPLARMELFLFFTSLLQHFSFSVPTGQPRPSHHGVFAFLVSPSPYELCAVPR

`COC(=O)c1c(C)[nH]c(C)c1C(=O)c1ccccc1Cc1ccccc1`: the result in test [1] was inactive. Further, the Potency in test [2] was 2.51 µM (active); in test [3], 0.501 µM (active); in test [5] it was 100 nM (active). The Potency result in test [4] and in [6] was “inactive” in each case.
For `Nc1ccc([N+](=O)[O-])cc1O`, the outcome in [7] and in [8] was inactive. The Potency entry in [9], in test [10], in test [13], in test [14], in test [15] and in [3] was “inactive” throughout. Further, the caspase-3 activation was 2.85% (inactive) in test [11] and -2.49% (inactive) in test [12].
With `C#C[C@]1(O)CC[C@H]2[C@@H]3CCc4cc(O)ccc4[C@H]3CC[C@@]21C`, the result in test [7] and in test [8] was inactive. In addition, the Potency entry in test [9], in [10], in test [13], in test [14], in test [15] and in test [4] was “inactive” each time. Moreover, the caspase-3 activation was 3.92% (inactive) in test [11] and -0.747% (inactive) in test [12].
With `c1cnc2c(c1)ccc1cccnc12`, the compound was classed as inactive in test [7] and in test [8]. In addition, the Potency result in test [9], in test [10], in [13], in test [14], in test [15] and in test [2] was “inactive” each time. Also, the Potency result in test [3], in [16] and in test [5] was “inactive” each time. The caspase-3 activation in test [12] was -4.62% (inactive).
Consider `CCCCCCCCCCCCCCCCCC(=O)O`, for which the compound was classed as inactive in [7] and in test [8]. Besides, the Potency result in [9], in test [10], in test [13], in [14], in [15] and in test [3] was “inactive” throughout. Besides, the figures for the caspase-3 activation in test [11] and in test [12] were -0.546% (inactive) and 0.144% (inactive), respectively.
Consider `CN1CCC[C@H]1c1cccnc1`, for which the result in test [7] and in [8] was inactive. The Potency entry in test [9], in [10], in test [13], in [14] and in [15] was “inactive” throughout. The caspase-3 activation was -0.172% (inactive) in test [11] and 1.08% (inactive) in test [12].
Consider `O=c1cc(-c2ccccc2)oc2ccccc12`, for which the result in [7] and in test [8] was inactive. The Potency entry in test [9], in [10], in [13], in test [14] and in test [15] was “inactive” in each case. The caspase-3 activation in [11] is -0.716% (inactive); in test [12], -5.01% (inactive).
In the case of `Cc1ccc(O)c(N=Nc2ccccc2)n1`, the call in test [1] was inactive. The Potency in [2] was 12.6 µM (active) and inactive; in [16], 3.98 µM (active) and inactive; in test [5] it was 3.98 µM (active) and inactive; in test [6], 0.0794 µM (active). Besides, the Potency entry in [4] was “inactive”.
For `O=C(O)c1cc(=O)c2c(Cl)cc(Cl)cc2[nH]1`, the compound was called inactive in [1] and in test [18]. Further, the Potency result in test [2], in test [3], in test [16], in [17], in test [5] and in test [6] was “inactive” throughout.
With `NCCO`, the result in test [7] and in test [8] was inactive. Besides, the Potency entry in test [9], in [10], in [13], in test [14], in [15] and in test [3] was “inactive” in each case. Moreover, the figures for the caspase-3 activation in [11] and in test [12] were -0.037% (inactive) and -4.95% (inactive), respectively.

Values taken from PubChem BioAssay (NCATS).
